Bioassay records from PubChem.
CD11b adhes inh – blocks human CD11b/CD18 adhesion to fibrinogen; 93,000 compounds, 0.54% hits; inhibition, % at 10 µM; K562 CD11b/CD18 adhesion to fibrinogen, ATPlite luminescence; Mn2+ added to activate the integrin; P05107+P11215; AID 1497;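 active means primary inhibition of 50% or more at 10 µM, then 40% or more on retest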
Mac1 fbg enh – CD11b/CD18-fibrinogen binding enhancement | P05107+P11215 | K562 CD11b/CD18 adhesion to fibrinogen, ATPlite luminescence | activation, % at 10 µM | 93,000 compounds, 0.07% hits | AID 1499;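 active means 10 µM primary screen giving 50% or more activity, confirmed by 40% or more on retest at that dose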
CYP2C19 inhib – human CYP2C19 inhibition | CYP2C19 Supersomes, luciferin-H EGE luminescence, 30 min | P33261 | inhibition, % at 5 µM | 96,000 compounds, 21% hits;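 active means CYP2C19 inhibition above a set limit at 5 µM in the primary screen, cut at about 50% in these data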;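 further: plate controls were negative control wells for no effect and 2.5 mM tranylcypromine positive control for full effect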
Target sequence (P33261 whole entry, looked up): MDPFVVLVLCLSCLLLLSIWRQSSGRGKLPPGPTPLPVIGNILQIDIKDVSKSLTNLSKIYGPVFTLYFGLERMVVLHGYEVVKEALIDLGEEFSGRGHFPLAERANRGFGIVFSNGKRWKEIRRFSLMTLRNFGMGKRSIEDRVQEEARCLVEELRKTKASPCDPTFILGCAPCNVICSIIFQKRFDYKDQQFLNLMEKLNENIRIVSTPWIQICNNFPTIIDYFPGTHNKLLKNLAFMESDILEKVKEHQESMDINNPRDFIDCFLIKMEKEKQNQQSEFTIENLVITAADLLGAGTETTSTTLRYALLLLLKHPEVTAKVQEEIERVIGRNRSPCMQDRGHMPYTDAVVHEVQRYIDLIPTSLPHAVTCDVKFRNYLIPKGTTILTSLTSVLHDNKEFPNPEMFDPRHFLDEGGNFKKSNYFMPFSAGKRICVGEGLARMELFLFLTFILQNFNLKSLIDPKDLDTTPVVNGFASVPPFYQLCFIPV
CYP2C9 inhib – blocks human cytochrome P450 2C9; AID 777; 96,000 compounds, 20% hits; CYP2C9 Supersomes, luciferin-H conversion, luminescence; inhibition, % at 5 µM;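 active means blocking of liver enzyme CYP2C9 beyond about 50% at 5 µM, limit read from the data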
CYP2C9 act – CYP2C9 (human) activation; activation factor at 5 µM; AID 1024; recombinant CYP2C9, luciferin-H conversion, luminescence; active compounds read high; factor 1 = untreated enzyme, 0 = blocked; P11712; 96,000 compounds, 1.4% hits;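 active means activation factor of 2 or more for CYP2C9 at a 5 µM dose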;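 further: 0 = sulfaphenazole-blocked wells and 1 = vehicle-only wells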
CYP2C19 activ – cytochrome P450 2C19 (human) activation | activation factor at 5 µM | recombinant CYP2C19, luciferin-H EGE luminescence; active compounds read high; 0 = fully inhibited enzyme, 1 = untreated enzyme | 96,000 tested, under 10 active | P33261 | AID 1025;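 active means activation factor of at least 2 at 5 µM in the primary screen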;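 further: 0 = wells with 2.5 mM tranylcypromine and 1 = vehicle-only wells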
* = called active by the depositor; x = no result given. The list is not random: actives were taken first. Their share in the collection is about 28%.

SMILES	CD11b adhes inh	Mac1 fbg enh	CYP2C19 inhib	CYP2C9 inhib	CYP2C9 act	CYP2C19 activ
Nc1cccc(-n2nncc2-c2ccccc2)c1	x	x	31	0	1	0.7
CCOc1c2ccc(C(=O)N[C@H](C)C3CCCCC3)cc2nn1CC	x	x	9	5	0.9	0.9
CCOC(=O)Cn1cc(C(=O)c2cccs2)c2ccccc21	-2	-2	97*	94*	0.1	0
CCOC(=O)c1c(C2CC2)csc1NC(C)=O	4	8	17	34	0.7	0.8
Cc1ccnc(N2C(=O)c3ccccc3C2O)c1 (stereo not given)	0	-4	50*	14	0.9	0.5
CCn1c(SCc2ccccc2)nnc1C1CCN(S(=O)(=O)c2ccc(OC)cc2)CC1	x	x	20	-105	2*	0.8
CC(C)[C@@H](C(=O)OCC(=O)Nc1ccc2c(c1)OCO2)N1C(=O)c2ccccc2C1=O	8	-1	58*	45	0.6	0.4
CCOc1ccc(C2NC(=O)C(C#N)=C(S)N2c2ccc(C)cc2)cc1OC (stereo not given)	3	-1	-1	47	0.5	1
Cc1cc(C)n(CNc2nc(C(F)(F)F)cs2)n1	1	-4	17	1	1	0.8
CC1=NNC(=O)C1CCC(=O)N/N=C\c1ccccc1[N+](=O)[O-] (stereo not given)	x	x	10	1	1	0.9
CCNC(=O)COC(=O)c1ccc(S(=O)(=O)N2CCCCCC2)cc1	-13	-2	5	34	0.7	1
COc1ccccc1-c1cc2nc(C)c(CCC(=O)NCc3ccco3)c(C)n2n1	-7	-1	36	32	0.7	0.6
O=C(CSc1nnc(Nc2ccccc2)s1)Nc1cccc(S(=O)(=O)N2CCCCC2)c1	62	-3	x	x	x	x
CCc1ccc(/C=C2\SC(=S)N(CCCC(=O)Nc3ccccn3)C2=O)cc1	x	x	26	47	0.5	0.7
O=C(NCCCN1CCOCC1)c1cc(-c2ccc3c(c2)OCO3)nc2ccccc12	-13	-1	12	54*	0.5	0.9
CCCn1c(CC)nc([N+](=O)[O-])c1Sc1ccc(F)cc1	x	x	39	-3	1	0.6
CCCc1cc(=O)[nH]c(SCC(=O)N(C)C2CCS(=O)(=O)C2)n1 (stereo not given)	-4	-4	45	1	1	0.5
Cc1cc(NCCCn2ccnc2)n2ncc(-c3ccccc3)c2n1	50*	-3	99*	98*	0	0
CC(=O)Nc1ccc(Sc2ncccc2C(=O)Nc2ccc(F)cc2)cn1	-15	20	-4	14	0.9	1
COc1ccccc1N1CCN(C(=O)c2oc3ccccc3c2C)CC1	12	-4	13	-10	1.1	0.9
Cc1cccc(NC(=O)CN(C)S(=O)(=O)c2cccc3cccnc23)c1	0	1	48	54*	0.5	0.5
CCCc1cc(=O)n2[nH]c(CCc3ccccc3)nc2n1	-5	1	6	52*	0.5	0.9
CCOC(=O)c1cnc(-n2cc(C)cn2)nc1Nc1ccccc1OC	-8	0	-2	7	0.9	1
CCOC(=O)c1sc(-c2ccccc2)cc1N	-7	0	90*	80*	0.2	0.1
CCOc1cc(CNCCO)cc(Br)c1OCc1cccs1	x	x	45	4	1	0.6
SMILES	CD11b adhes inh	Mac1 fbg enh	CYP2C19 inhib	CYP2C9 inhib	CYP2C9 act	CYP2C19 activ
Cc1cc(NC(=O)c2cc3n(n2)C(C(F)(F)F)CC(c2ccc(Cl)c(Cl)c2)N3)no1 (stereo not given)	7	2	-11	15	0.9	1.1
O=C(NCc1ccc2c(c1)OCO2)c1ccc(COc2cccc(Cl)c2)o1	4	8	64*	88*	0.1	0.4
Cc1ccc(-c2nnn(CC(=O)Nc3ccccc3-c3ccccc3)n2)c(-n2cnnn2)c1	-10	-4	36	52*	0.5	0.6
O=C(CSc1ccc(-c2nc3ccccc3[nH]2)cn1)Nc1ccc2c(c1)OCCO2	3	29	7	37	0.6	0.9
Cn1c(=O)[nH]c(=O)c2c1nc(CN1CCN(Cc3ccccc3)CC1)n2CC(N)=O	-60	-1	-7	-11	1.1	1.1
COc1ccccc1N1CCN(C(c2ccccn2)c2nnnn2C2CCCCC2)CC1 (stereo not given)	9	6	42	49	0.5	0.6
Cc1cccc(N2CCN(CC(=O)Nc3ccccc3[N+](=O)[O-])CC2)c1C	x	x	44	67*	0.3	0.6
C=CC[n+]1c(-c2ccc(OCC)cc2)csc1NNC(=O)Nc1ccccc1	86*	-8	6	13	0.9	0.9
C=C(C)CSc1nc2nc(C)cc(C)n2n1	-1	1	36	15	0.8	0.6
CCOC(=O)C1CCCN(S(=O)(=O)c2ccc(Br)s2)C1 (stereo not given)	11	3	83*	26	0.7	0.2
O=C(Nc1ccccc1)Nc1ccccc1C(=O)NCc1ccccc1	10	-3	18	50*	0.5	0.8
CCc1ccc(OCCNC(=O)c2ccc(S(=O)(=O)N(C)C)cc2)cc1	7	0	15	22	0.8	0.8
O=C(NCc1cccs1)C1CCN(S(=O)(=O)c2cccc3nsnc23)CC1	x	x	15	-153	2.5*	0.9
CN1CC(c2ccc(Cl)c(Cl)c2)[C@@]2(COc3ccccc3C2=O)[C@@]12C(=O)Nc1ccccc12 (stereo not given in full)	-11	4	-2	77*	0.2	1
Cc1ccc(NCc2nnc(SCC(=O)NCc3ccco3)n2CC2CCCO2)c(C)c1 (stereo not given)	-10	2	5	-8	1.1	0.9
Clc1cccc(CSc2nccn2-c2ccccc2)c1	x	x	73*	16	0.8	0.3
O=C(Nc1cccc(-c2nc3ncccc3o2)c1)c1cc2ccccc2o1	-7	1	26	89*	0.1	0.7
CCOC(=O)Cc1csc(/C(=N/O)C(N)=O)n1	-43	12	46	39	0.6	0.5
O=C(NCc1ccncc1)c1ccc(Br)cc1	-5	2	51*	28	0.7	0.5
O=C(O)C1CC=CCC1C(=O)NCCc1cccc(Cl)c1 (stereo not given)	-4	3	6	-10	1.1	0.9
